Source: PubChem BioAssay (National Center for Advancing Translational Sciences (NCATS))
Shown are actives, neighbours in structure and some others; about 19% of the full set was active somewhere.
Giardia killer: kills Giardia lamblia; Giardia lamblia trophozoite viability; activity change, % at 7.66 µM, hits read low; 340,000 compounds, 0.15% hits; AID 540267; in the data active means activity change below about -80%; inconclusive means between about -30% and that limit;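 further: parasites exposed to compound for two days anaerobically before the ATP read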
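Viability, read as ATP luminescence: trophozoites at 100 cells/well, compound added, 48 hrs anaerobic at 37 deg C, then 15-30 min room-temperature development before reading.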
ELG1 DNA repair: ELG1-dependent DNA repair inhibition. HEK293T ELG1-luciferase reporter, luminescence, 16 h; DNA damage induced by 5-fluorouridine. AID 504467. 330,000 compounds, 2.3% hits. Potency, µM (highest dose often 46.1 µM), for inactives: at the highest dose activity change, negative = inhibition, actives largely listed as inhibitors; further: potency means the concentration at half of the fitted maximal effect; nearly all actives have a fitted effect of over 55% in size
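Quantitative HTS, concentration-response format. 2,000 cells/well co-treated with 5-fluorouridine and compound, 16 hr in 5% CO2 at 37 °C; ONE-Glo luminescence read after 30 min.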
IL-1B inflam inh: inflammasome signaling inhibition, IL-1 beta readout; THP-1 LPS/ATP IL-1B secretion, AlphaLISA, 16 h; hits give low values; activity change, % at 57.5 µM; 360,000 compounds, 4.7% hits; AID 743279; in the data active means activity change below about -50%; inconclusive means mostly about -30% to -49%
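Secreted IL-1B measured by AlphaLISA bead assay after 16 h compound exposure of THP-1 cells; compounds (final up to 57.5 uM) added 1 h before LPS (250 ng/mL) and ATP (1.25 mM) stimulation; lower signal means less secretion.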
TDP1 cell noCPT: qHTS for Inhibitors of human tyrosyl-DNA phosphodiesterase 1 (TDP1): qHTS in cells in absence of CPT; DT40 Tdp1-/- hTDP1 cells, no CPT, ATP luminescence, 48 h; Potency, µM (series often up to 46.2 µM), without a hit: top-dose activity change, negative = growth inhibition, actives largely listed as inhibitors; 420,000 compounds, 15% hits; AID 686978, 2013; further: potency means the concentration at half of the fitted maximal effect; nearly all actives have a fitted effect of over 55% in size
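Luminescent ATP content (CellTiter-Glo) served as the growth readout. Knockout chicken DT40 cells expressing human TDP1 were exposed to compounds without camptothecin for a minimum 48 hr at 37 °C.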
TDP1 inh: blocks human tyrosyl-DNA phosphodiesterase 1. recombinant TDP1, AlphaScreen DNA substrate cleavage. Potency, µM (doses to about 130 µM), inactives show at the highest dose activity change, negative = inhibition, hits mostly inhibitors. AID 485290. 350,000 compounds, 0.28% hits; further: potency means the concentration at half of the fitted maximal effect; nearly all actives have a fitted effect of over 40% in size
Target sequence (Q9NUW8 whole entry, looked up): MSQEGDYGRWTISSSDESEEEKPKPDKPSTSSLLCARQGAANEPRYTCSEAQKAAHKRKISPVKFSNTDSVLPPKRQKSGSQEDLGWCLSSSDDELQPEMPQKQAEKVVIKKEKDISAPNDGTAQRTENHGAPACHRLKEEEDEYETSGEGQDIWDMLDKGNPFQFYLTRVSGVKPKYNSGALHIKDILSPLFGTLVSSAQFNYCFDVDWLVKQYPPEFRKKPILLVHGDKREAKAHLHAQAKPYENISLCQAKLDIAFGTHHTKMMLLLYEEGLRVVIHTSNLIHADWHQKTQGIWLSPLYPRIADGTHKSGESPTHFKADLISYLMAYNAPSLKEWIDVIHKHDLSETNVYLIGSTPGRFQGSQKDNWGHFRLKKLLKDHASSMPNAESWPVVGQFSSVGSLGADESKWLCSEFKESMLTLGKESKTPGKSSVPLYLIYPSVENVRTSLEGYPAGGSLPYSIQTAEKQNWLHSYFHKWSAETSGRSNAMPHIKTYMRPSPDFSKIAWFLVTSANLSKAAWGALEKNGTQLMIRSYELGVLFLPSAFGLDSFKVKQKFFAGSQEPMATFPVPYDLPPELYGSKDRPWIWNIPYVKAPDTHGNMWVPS
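Recombinant human Tdp1 (E. coli-expressed, 1 nM final) preincubated with compounds 15 min at room temperature, then 5'-biotin/3'-phosphotyrosine-FITC DNA substrate (15 nM final) added for 5 min. AlphaScreen beads (10 ug/ml final) added 10 min; cleavage lowers signal.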
TDP1 cell CPT: DT40-hTDP1 cell growth loss with CPT; chicken DT40 Tdp1-/-;hTDP1 cells + 20 nM CPT, ATP luminescence, 48 h; Potency, µM (doses to about 46.2 µM), without a hit: top-dose activity change, negative = growth inhibition, usual class: inhibitors; 420,000 compounds, 12% hits; further: potency means the concentration at half of the fitted maximal effect; nearly all actives have a fitted effect of over 55% in size
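Chicken DT40 Tdp1-/- cells complemented with human TDP1, 400 cells/well, exposed to compounds plus 20 nM camptothecin for at least 48 h at 37 C; viability read as ATP content by CellTiter-Glo luminescence.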
* = called active by the depositor; ? = inconclusive; / = no result given; [ ] = another dose, or the depositor's remark. Unless noted, the call rests on the fitted dose curve; in most records, active means well fitted curve in the direction sought with a large enough effect; inconclusive means small, poorly fitted or top-dose-only effect, or another doubt; inactive means no such curve, though single readings can be large; an effect the other way counts as inactive or inconclusive. On the % scale 0 is the no-effect control and ±100 the full control effect.

SMILES	Giardia killer	ELG1 DNA repair	IL-1B inflam inh	TDP1 cell noCPT	TDP1 inh	TDP1 cell CPT
COC(=O)[C@@H]1C(c2c(OC)cc(OC)cc2OC)=NO[C@H]1C(=O)OC	-8	-2%	-2	-1%	-8%	17%
COc1ccc(CNc2ccnc(-c3ccoc3)n2)c(OC)c1	/	/	/	-16%	/	-28%
COc1ccc(CN(C)CC(=O)Nc2ccccc2C(F)(F)F)c(OC)c1	-20	8%	4	-29%	/	8%
Clc1ccccc1-c1nnc(SCc2nc(-c3ccccc3)no2)n1-c1ccccc1	/	/	/	7.3µM*	6%	18µM*
COc1ccc(-c2ccc(CN3C(C)C(=O)N(Cc4cn(CCC5OCCO5)nn4)CCS3(=O)=O)cc2)cn1 (centres undefined)	/	/	20	21µM*	/	?
CC(NC(=O)c1cc(-c2ccccn2)nc2ccc(Cl)cc12)C1CCCO1 (centres undefined)	-2	?	13	-10%	2%	-15%
CCOc1ccc(CCNC(=O)C2CCCN(S(=O)(=O)N3CC(C)CC(C)C3)C2)cc1OCC (centres undefined)	9	-8%	6	?	2%	?
C[C@@H](C(=O)NCC1CC1)[C@@H]1C[C@@]1(C)[C@@H](NC(=O)OCc1ccccc1)c1ccccc1	4	-5%	-1	15µM*	0%	?
COc1ccc(S(=O)(=O)N(CC(=O)NCCSc2ccc(C)cc2)c2ccc(C)cc2)cc1	/	/	/	23µM*	/	18µM*
O=C(N/N=C1\CCCc2c1[nH]c1ccc(Cl)cc21)c1ccncc1	-8	?	?	10µM*	-1%	12µM*
Cc1cc(C)c(C(O)c2ncc(-c3cccc4ccccc34)[nH]2)c(C)c1 (centres undefined)	/	/	0	?	/	?
Cc1ccc(NC(=O)c2cccc(S(=O)(=O)N3CCc4ccccc4C3)c2)nc1	3	?	0	?	/	?
CNc1cccnc1C=NNC(N)=S	20	/	80	0.92µM*	/	1.2µM*
COC(=O)Nc1ccc(S(=O)(=O)N2CCC(C(=O)N3CCCC(C)C3)CC2)cc1 (centres undefined)	-12	0%	23	?	0%	?
Clc1ccc(/C=N/NC(=Nc2ccccc2)c2ccccn2)c(Cl)c1	-1	?	-7	29µM*	7%	?
c1ccc(COc2ncnc3c2ncn3CCCN2CCN(c3ncccn3)CC2)cc1	/	/	-12	?	/	?
Oc1[nH]c2ccccc2c1N=NC(=S)NCCc1ccccc1	-29	-29%	-2	?	8%	16µM*
CCCC(=O)NC(c1ccccc1)c1ccc2cccnc2c1O (centres undefined)	5	?	176	1.5µM*	/	3.7µM*
Cc1cc(C)cc(NC(=O)c2ccc3c(c2)CCN3S(C)(=O)=O)c1	-6	-3%	-18	2%	/	3%
Cc1cccc(NC(=O)c2ccccc2SCc2ccc(F)cc2)n1	-23	-18%	16	15µM*	-6%	?
CC(C)CC(NC(=O)C1CCCN1C(=O)OC(C)(C)C)C(=O)NCC(N)=O (centres undefined)	-9	0%	6	-14%	2%	0%
Cc1ccc(S(=O)(=O)N2CCCCC2CCNC(=O)C(=O)NCc2cccnc2)cc1 (centres undefined)	-18	-20%	8	18µM*	0%	21µM*
Cc1cc(C)c(C(=O)/C=C/C=C/c2ccccc2)c(=O)[nH]1	6	8%	-79*	-28%	3%	-23%
CCC(=O)N1CCc2cc(S(=O)(=O)CCC(=O)Nc3ccc(Cl)c(C(F)(F)F)c3)ccc21	/	/	/	8.2µM*	0%	16µM*
COCCN1CCn2c(nc3cc(NC(=O)c4ccc(OC)cc4)ccc32)C1	7	-10%	-7	21µM*	4%	21µM*
